# The supplement of paper PMC12632987
# The full ranking holds about 4,500 sequences; the median of “median log2 fold change of GCK-ALFA target abundance (FLAG IP / Myc IP barcode read proportion)” is about 0.078, and the lowest 2% start at about -0.6. Shown is part of a subset that was picked to be rich in the lowest values.
# B1: GBRAP_160_4617 (protein)
# chain: SSKIEELKKFVKEEFEEAKEMIEGETPEQRAAIVDVTIGEIILEAEELEVVSDESLEKIDEIGDELVETILENPDLTEEEVKELIDEAEKKIIEIIEEDE
# B2: GBRAP_160_4619 (protein)
# chain: SEKVEELKKFVEEEFEETKEMIVGQTPEERAAIVDVTIGEIILEAEELEVVSDETLDEIDEIGDELVETILANPDLTDEEIKALIDEAREKIIALIEKDE
# B3: GBRAP_53_6397 (protein)
# chain: SAATIAALLAELRALIAEVDADPTLDPEEVAARAGELLRAAVAAGAPAAELTALARELAAAVAARGLGVEVGTRLAATAAAAGAEEVAAVFTEAAVEDLE
# B4: GBRAP_26_5497 (protein)
# chain: FLEEILEELRREIKEILKDESPELQAAVIATAEDLLLEADEEIEENAEDEEKIKEAIEKAVEEMRKELERFGLSEEKIEKIVEALRRALEKVAERIKEEA
# B5: GBRAP_52_5995 (protein)
# chain: SAARIEAVAREIVALVLAGDREGARALIRKAFRELSDEEIVEMVRLATRLLMEDPRATDEDIRTFIDLVLDTAEEEGLDEETIADIIGAIATAIKEAELK
# B6: GBRAP_125_3094 (protein)
# chain: EEEALLAALRRLALALGFSEEEAEELAELAARSSLRQTLYALFAAEGYEELADLVEKLTEEQAREALLRLAAWLDAHPDASREEVVARAREIAEELLAAA
# B7: GBRAP_160_4419 (protein)
# chain: DELIEEVDELLDETEELVVELVEEGKREEAIAALRVGAGEILLLLDEDESVSEETEEKVDKILDETIKKFEENKDASPEEVRELLDKAREEILAVLKEGS
# B8: GBRAP_137_3646 (protein)
# chain: PNVTITKETIDDLVEINIEFDDPEKAEEAAELIRDVAHEHGALAVSIEINEDGTLEATIWVPKDKAQALIDALVTRLRTELGANVTVIDKDTGETTVVKA
# B9: GBRAP_137_3669 (protein)
# chain: MIEAEIELENGLAFARITVEGSKEELERAAEIAEDIAGEIPNLAVSVELSEDGTLVIDVFGTKEDVLKFLKELAKRLNKTVKVKTKNLETGEEKEEVIEP
# B10: GBRAP_125_3101 (protein)
# chain: MEEELLEALKRFALALGFSEEDAEEAAELAKKFSLKQTLIALLLAEGEEELAELVEKLTEEEAKEVLLKLDEYLKKNPNASKEEVLKKFKELVEEALKAS
# B11: GBRAP_125_3103 (protein)
# chain: EEEELLEALKALALALGFSEEDAEEAAELARRFSLKNTLIAILLAEGEEELAELVEKLTEEQAKEVLKKLAEWLKENPNASKEEVIKKLKELVEEALKKA
# B12: GBRAP_125_3102 (protein)
# chain: EEEELLEALRRLALALGFSEEEAEEAARLAREFSLRQTLIALLLAEGEEELAELVEKLTEEQAKEVLRRLAEYLEAHPDATREEVVAKLRELVEEALAAA
# B13: GBRAP_125_3104 (protein)
# chain: SEEELLEDLKALALALGFSEEDAEEAARLAAEFSLKNTLIAILLAEGEEELAELVEKLTEEQAKEVLKKLAEYLKKHPNATKEEVIEKFKELVEEALAKS
# B14: GBRAP_184_5289 (protein)
# chain: MVEEVVIEAENAEEAIKKIKEAAEKAKKEGKKLRLYLFLKNVDVEGFKKIAELLKELKEEGIIEDAIVEILDERTEEETDKFVEIADKAGIRLVIALSDE
# B15: GBRAP_128_3375 (protein)
# chain: VNEEFLKEIEELVEKMLESSVEEVRELTKKIVELLSKASLEEQEAAVEIILEKLPEFSVEKLEAIADVLREERKKASPELQELLADVEVEALNEAEEKEE
# B16: GBRAP_184_5038 (protein)
# chain: AIKEVTIEAKDLEELKAKLAELEEEMKNFKGDLIVHVKSPKFTKEMVEELMSTLKNMLDKGYISSATVGLDGEMTEEVVDLAVKLADEAGIKVVLALDEE
# B17: GBRAP_11_2726 (protein)
# chain: RKETILKFAKEAEALAKEIEKLIKEGPTKEGLEKLAKKAKALYEAAKKAGLPEDIVETLKIAAELLKEAIADPKNAEKYLREAAAAFRVAAGLLLLEAEE
# B18: GBRAP_14_3852 (protein)
# chain: IEELIKAVEETAKETKEMAKEVLPEHAEEVNKKIEELAKKIIKKIKEENLNKEEVAELMDEFAEELAKFIKEKGFANETEIAAIRATILNEAALKLDEIE
# B19: GBRAP_150_3939 (protein)
# chain: DLEELLLLAQGIETDLELALEPGFDKLKLAERALELAKDIAKESDEELKKLAEELIKLLEEAIKAIKAGAEEKEIQKLLEEALRKARELIEEIEKKIEEE
# B20: GBRAP_9_7172 (protein)
# chain: LKAAAAAAIAELREARDFILEIAPEAAAGAVDAAFDALIAALEAARADPTVTPEQFEATLAAGFAAIRAAAAAHLSPEVAAAVETEMLTVRDIADEKLDE
# B21: GBRAP_95_7026 (protein)
# chain: EDDQLLVDSLTEVLETYVDLGDEERAREAARRLVRALRENGILPLPKSISVEAAKLILEVALEELDLEELEALAKQLIEATKDEEVRKYAEAKIAEKRAR
# B22: GBRAP_52_6035 (protein)
# chain: MEERMRELARRIVELLLAGREEEARRLIREAVETLSEEELKLLGEELARLAREAAPEDLDAIMEAAFLLADALEEGGYDEVLADDLLARVAAAAVANLQA
# B23: GBRAP_52_6042 (protein)
# chain: MEERMRELAEEILALYLEGREEEARKLIREAVETLSEEELKLLGEALAELAREAPPEHLDAYMQAAFDLADALEEAGYDEVLADDLEARVAAAAVENLKR
# B24: GBRAP_52_6034 (protein)
# chain: MRERMRRLAEEAVALALAGDEEGAKALIKEAVETLSEEELKLLGEELARLAREAAPEDLDAIMEVAFWLADALIEAGYDEVFADDLEARVARAAVENLQA
# B25: GBRAP_160_4751 (protein)
# chain: SEALKKLKEEVKKIFEEGIEMLKEVPAEEAPTVLRGVMGEVLMEVFSSEAASDELEEEVGEVVDKAEAEAAANANAPVEYHIELLEKAKKEILEIIEKEI
# B26: GBRAP_52_6275 (protein)
# chain: MEEEAERLAEEFIRVALEGSEEEIREFARRLVEEKSEELIARVLEIVVEKAEELNAEEIEKLLEAVLILEGELEEAGRDPLPAQDAAARLAKLHEEKLKE
# B27: GBRAP_78_6606 (protein)
# chain: EVEELLEEAIELLSKAAKLLKELPPEVRDELMDLLVEAMSLLLESIEEGPNLKLLEEALKHVEEAIELLKKEKTPEAEKIIKLLEEAKEKIEKAIKLLKK
# B28: GBRAP_184_5238 (protein)
# chain: KVLEVTVEAADAEELRAKLEAVFAEAEAAGARVRLDVLVEELTPEKVDVLTEEIARMAAAGLLDLVEVTSSTPIAEEHIDRLVAAADAAGVRLVIAEPDE
# B29: GBRAP_57_6464 (protein)
# chain: MSPLEKALEHFEKAIKLIEEGASLEEILEEVEKGLEELDHTLLLDILLLLDPSARSDLSREELRERLLELVRRYLEEKGREEALKALKLMAGQVEMALTE
# Molecular target: GABARAP, O95166
# Sequence (O95166 whole entry, the tested form may be a part): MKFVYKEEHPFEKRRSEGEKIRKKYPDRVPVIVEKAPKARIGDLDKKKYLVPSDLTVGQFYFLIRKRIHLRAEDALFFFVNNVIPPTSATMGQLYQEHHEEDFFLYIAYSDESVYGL
# Test: median log2 fold change of GCK-ALFA target abundance (FLAG IP / Myc IP barcode read proportion) (log2 ratio); each designed protein is fused to an ALFA-tag nanobody in HEK293 cells to bring the named protein to FLAG-tagged glucokinase (GCK); Myc marks an untargeted standard; higher = target protein stabilised (more abundant)
# Settings: target protein: 3xFLAG-MCP-GCK-ALFA reporter; HEK293 landing pad (RPLP)
# How it was run: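 Binders fused to an ALFA nanobody were recombined as a library into HEK293 landing-pad cells, which were induced with 2 μg mL^−1 doxycycline and then transfected to express a FLAG-tagged target and a Myc-tagged standard. After 48 h, circular RNA barcodes recovered by anti-FLAG and anti-Myc immunoprecipitation of lysates were reverse transcribed, amplified and sequenced. Each binder's target abundance is the median log2 ratio of FLAG to Myc barcode read proportions, from barcodes present at ≥10^−7 in both replicates, binders carrying ≥3 barcodes per replicate, a 10^−6 pseudocount and pooled replicates.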
row,Binder,median log2 fold change
1,B1,-0.294
2,B2,-0.678
3,B3,0.226
4,B4,0.312
5,B5,-0.964
6,B6,0.075
7,B7,-0.0618
8,B8,-0.0128
9,B9,0.0022
10,B10,-0.382
11,B11,-1.16
12,B12,-0.364
13,B13,-0.801
14,B14,-0.121
15,B15,0.132
16,B16,0.0979
17,B17,0.0545
18,B18,0.15
19,B19,0.139
20,B20,-0.00921
21,B21,0.182
22,B22,-0.612
23,B23,-0.435
24,B24,-0.573
25,B25,-0.117
26,B26,0.0823
27,B27,-0.743
28,B28,0.168
29,B29,0.249
